Results filed as inconclusive are left out. Activity calls are given as the source filed them. How the source made its calls, unless noted: active means hit-call score of the fitted dose curve at least 0.9, where 1 is the maximum; inconclusive means response in the unintended direction; inactive means score below 0.9.
How the values were obtained:
[1] = TOX21_p53_BLA_p2_viability: Viability Assessment in the Tox21 HCT-116 p53 Agonism Beta-lactamase Assay, Phase 2 (AID 2283591);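 further: compound exposure lasted 16 h at 37 °C; actives lower the ATP signal meaning cytotoxicity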
Summary of the method: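 HCT-116 p53-bla cells (4000/well) rested 5 h at 37C, then received compounds in DMSO (217-fold dilution) for 16 h at 37C, 5% CO2. After the CCF4 read, CellTiter-Glo was added; ATP luminescence was read after 30 min at room temperature.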

[2] = target: Cellular tumor antigen p53 (Homo sapiens) (UniProt P04637); assay: TOX21_p53_BLA_p2_ratio: Tox21 HCT-116 p53 Agonism Beta-lactamase Assay, Ratio, Phase 2 (AID 2283592)
Sequence of Cellular tumor antigen p53 (Homo sapiens) (P04637 whole entry, looked up): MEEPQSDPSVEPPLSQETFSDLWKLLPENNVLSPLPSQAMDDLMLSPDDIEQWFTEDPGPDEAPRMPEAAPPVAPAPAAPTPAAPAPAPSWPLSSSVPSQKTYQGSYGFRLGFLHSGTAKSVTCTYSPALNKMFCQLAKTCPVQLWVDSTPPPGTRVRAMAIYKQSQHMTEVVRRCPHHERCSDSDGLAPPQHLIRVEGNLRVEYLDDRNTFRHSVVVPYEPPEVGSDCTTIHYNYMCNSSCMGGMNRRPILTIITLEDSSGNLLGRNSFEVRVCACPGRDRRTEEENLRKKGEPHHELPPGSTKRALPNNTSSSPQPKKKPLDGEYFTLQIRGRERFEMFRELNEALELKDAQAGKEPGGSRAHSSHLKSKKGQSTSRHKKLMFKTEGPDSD
Summary of the method: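 DMSO-normalized, positive-direction endpoint derived from the 460 nm/530 nm FRET ratio in HCT116 p53 beta-lactamase reporter cells exposed 16 h at 37C and loaded with CCF4-AM for 2 h.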

[3] = target: Cellular tumor antigen p53 (Homo sapiens) (UniProt P04637); assay: TOX21_p53_BLA_p3_ratio: Tox21 HCT-116 p53 Agonism Beta-lactamase Assay, Ratio, Phase 3 (AID 2283596)
Summary of the method: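 Cells were seeded at 4000/well, rested 5 h at 37C, then dosed with DMSO compound solutions (217-fold dilution) for 16 h. CCF4-AM substrate was loaded for 2 h at room temperature, and the 460/530 nm emission ratio was fitted for gain of signal versus DMSO.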

[4] = TOX21_p53_BLA_p4_viability: Viability Assessment in the Tox21 HCT-116 p53 Agonism Beta-lactamase Assay, Phase 4 (AID 2283597);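 further: hits lower the luminescence signal meaning cytotoxicity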
Summary of the method: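 In this multiplexed secondary endpoint, HCT116 cells (4000 per well, compound at 5 h, 16 h treatment) received CellTiter-Glo after the beta-lactamase read. Luminescence after 30 min RT reflects ATP, and falling signal marks cytotoxicity.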

[5] = TOX21_p53_BLA_p5_viability: Viability Assessment in the Tox21 HCT-116 p53 Agonism Beta-lactamase Assay, Phase 5 (AID 2283600)
Summary of the method: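 Here cell health was gauged by ATP levels in wells holding 4000 cells, each treated 16 h with DMSO-delivered compounds at 217-fold dilution; reduced luminescence marked toxicity.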

[6] = target: Cellular tumor antigen p53 (Homo sapiens) (UniProt P04637); assay: TOX21_p53_BLA_p4_ratio: Tox21 HCT-116 p53 Agonism Beta-lactamase Assay, Ratio, Phase 4 (AID 2283601)
Summary of the method: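 HCT116 cells carrying an inducible beta-lactamase reporter were plated at 4000 cells/well, rested 5 h, then exposed to compounds in DMSO (217-fold dilution) for 16 h at 37C. CCF4-AM substrate was loaded 2 h at room temperature; 460/530 nm emission ratio scored gain-of-signal versus DMSO.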

[7] = target: Cellular tumor antigen p53 (Homo sapiens) (UniProt P04637); assay: TOX21_p53_BLA_p5_ratio: Tox21 HCT-116 p53 Agonism Beta-lactamase Assay, Ratio, Phase 5 (AID 2283599)
Summary of the method: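 HCT-116 cells carrying a p53-inducible beta-lactamase reporter were seeded at 4000 cells/well and dosed after 5 h with compound in DMSO (217-fold dilution). After 16 h at 37C, CCF4-AM substrate was added for 2 h, and the 460/530 nm emission ratio was scored as gain-of-signal versus DMSO.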

[8] = CCTE_Deisenroth_DEVTOX-GLR_legacy_CellCount: (Legacy) Viability Assessment in CCTE's DevTox GLR-Endo Assay, Deisenroth Lab (AID 2284331; active means hit-call score of the fitted dose curve at least 0.9, where 1 is the maximum; inactive means score below 0.9); details: actives raise or lower the signal
Summary of the method: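 Human pluripotent RUES2-GLR cells differentiated 48 h with two 24-h-interval exposures, 10-point 1 nM–200 uM series, 0.2% DMSO. Fixed nuclei counted by high-content imaging (5 fields/well); bidirectional fit vs DMSO, n≥4.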

[9] = system: SRY-box transcription factor 2 (SOX2) Protein Expression, Deisenroth Lab, SOX2 (gene 6657); assay: CCTE_Deisenroth_DEVTOX-GLR_Endo_SOX2: CCTE's DevTox GLR-Endo Assay Evaluation of SRY-box transcription factor 2 (SOX2) Protein Expression, Deisenroth Lab (AID 2284412)
Summary of the method: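 Endpoint is percent SOX2-positive cells (SOX2+ count/total cells) minus 0.2% DMSO control, from high-content imaging of fixed, nuclear-stained RUES2-GLR cells. Dosing twice at 24 h intervals over 48 h differentiation, 1 nM–200 uM in 10 points.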

[10] = system: SRY-box transcription factor 17 (SOX17) Protein Expression, Deisenroth Lab, SOX17 (gene 64321); assay: CCTE_Deisenroth_DEVTOX-GLR_Endo_SOX17: CCTE's DevTox GLR-Endo Assay Evaluation of SRY-box transcription factor 17 (SOX17) Protein Expression, Deisenroth Lab (AID 2284413; active means hit-call score of the fitted dose curve at least 0.9, where 1 is the maximum; inactive means score below 0.9)
Summary of the method: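 Fluorescent microscopy of a SOX17 reporter in RUES2-GLR pluripotent cells scored endoderm differentiation after 48 h and two 24-h-spaced exposures. Values are percent change in SOX17+ population against 0.2% DMSO, n=4 experimental replicates.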

[11] = system: Brachyury (BRA) Protein Expression, TBXT (gene 6862); assay: CCTE_Deisenroth_DEVTOX-GLR_Endo_BRA: CCTE's DevTox GLR-Endo Assay Evaluation of Brachyury (BRA) Protein Expression, Deisenroth Lab (AID 2284417; active means hit-call score of the fitted dose curve at least 0.9, where 1 is the maximum; inactive means score below 0.9)
Summary of the method: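 RUES2-GLR pluripotent cells differentiated 48 h with two chemical exposures 24 h apart, 10-point range 1 nM - 200 uM. Percentage of BRA+ cells per total count by high-content imaging, minus 0.2% DMSO control.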

[12] = CCTE_Deisenroth_DEVTOX-GLR_Endo_CellCount: Viability Assessment in CCTE's DevTox GLR-Endo Assay, Deisenroth Lab (AID 2284420; active means hit-call score of the fitted dose curve at least 0.9, where 1 is the maximum; inactive means score below 0.9)
Summary of the method: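 Measured 48 h after dosing: fluorescent nuclei counted by imaging in human RUES2-GLR cells under defined differentiation media, tested at 1 nM - 200 uM. Values are percent cell-count change relative to 0.2% DMSO.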

[13] = system: SRY-box transcription factor 17 (SOX17) Protein Expression, Deisenroth Lab, SOX17 (gene 64321); assay: CCTE_Deisenroth_DEVTOX-GLR_Pluri_SOX17: CCTE's DevTox GLR-Pluri Assay Evaluation of SRY-box transcription factor 17 (SOX17) Protein Expression, Deisenroth Lab (AID 2284427)
Summary of the method: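 Using an inducible fluorescent SOX17 reporter in human pluripotent RUES2-GLR cells, compounds (1 nM - 200 uM) were given twice over 48 h differentiation. Percent SOX17+ cells minus DMSO control came from high-content image analysis.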

[14] = system: Brachyury (BRA) Protein Expression, Deisenroth Lab, TBXT (gene 6862); assay: CCTE_Deisenroth_DEVTOX-GLR_Pluri_BRA: CCTE's DevTox GLR-Pluri Assay Evaluation of Brachyury (BRA) Protein Expression, Deisenroth Lab (AID 2284429)
Summary of the method: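 Mesoderm readout after 48 h differentiation of human RUES2-GLR cells, dosed twice (24-h intervals) at 1 nM - 200 uM. BRA+ frequency from fluorescence imaging of fixed, nuclear-stained cells, DMSO-corrected.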

[15] = CCTE_Deisenroth_DEVTOX-GLR_Pluri_CellCount: Viability Assessment in CCTE's DevTox GLR-Pluri Assay Evaluation of Total Cell Counts, Deisenroth Lab (AID 2284430; active means hit-call score of the fitted dose curve at least 0.9, where 1 is the maximum; inactive means score below 0.9)
Summary of the method: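 Cytotoxicity readout: fluorescent nuclei counts by high-content imaging, expressed as percent change relative to 0.2% DMSO. Human RUES2-GLR pluripotent line differentiated 48 h, dosed twice at 24-h intervals across 1 nM - 200 uM (10 points).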

[16] = TOX21_PR_BLA_Followup_Agonist_viability: Viability Assessment in the Tox21 HEK293 Progesterone Receptor (PR) Agonism Beta-lactamase Follow-Up Assay (AID 2283935);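 further: signal loss means lower viability so actives are cytotoxic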
Summary of the method: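 Cells were plated in medium with 2% charcoal-stripped FBS and rested 6 hr. Compounds in DMSO were then added for 16 hr at 37C, followed by the FRET substrate step and CellTiter-Glo luminescence after 30 min.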

[17] = TOX21_PR_BLA_Followup_Antagonist_viability: Viability Assessment in the Tox21 HEK293 Progesterone Receptor (PR) Antagonism Beta-lactamase Follow-Up Assay (AID 2283936);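 further: cells exposed to compound with R5020 agonist for 16 h; hits lower the luminescence signal meaning cytotoxicity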
Summary of the method: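 PR-UAS-bla HEK293T cells in medium with 2% charcoal-stripped FBS were treated with compounds plus R5020 for 16 hr at 37C. After the beta-lactamase read, CellTiter-Glo was added to the same wells and luminescence read after 30 min at room temperature.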

PGR (gene 5241) = PGR (gene 5241) (UniProt P06401); assay: TOX21_PR_LUC_Followup_Antagonist: Tox21 HEK293 Progesterone Receptor (PR) Antagonism Luciferase Follow-Up Assay (AID 2283938);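 further: curve fitted upward as signal gain over DMSO baseline despite antagonist label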
Sequence of PGR (gene 5241) (P06401 whole entry, looked up): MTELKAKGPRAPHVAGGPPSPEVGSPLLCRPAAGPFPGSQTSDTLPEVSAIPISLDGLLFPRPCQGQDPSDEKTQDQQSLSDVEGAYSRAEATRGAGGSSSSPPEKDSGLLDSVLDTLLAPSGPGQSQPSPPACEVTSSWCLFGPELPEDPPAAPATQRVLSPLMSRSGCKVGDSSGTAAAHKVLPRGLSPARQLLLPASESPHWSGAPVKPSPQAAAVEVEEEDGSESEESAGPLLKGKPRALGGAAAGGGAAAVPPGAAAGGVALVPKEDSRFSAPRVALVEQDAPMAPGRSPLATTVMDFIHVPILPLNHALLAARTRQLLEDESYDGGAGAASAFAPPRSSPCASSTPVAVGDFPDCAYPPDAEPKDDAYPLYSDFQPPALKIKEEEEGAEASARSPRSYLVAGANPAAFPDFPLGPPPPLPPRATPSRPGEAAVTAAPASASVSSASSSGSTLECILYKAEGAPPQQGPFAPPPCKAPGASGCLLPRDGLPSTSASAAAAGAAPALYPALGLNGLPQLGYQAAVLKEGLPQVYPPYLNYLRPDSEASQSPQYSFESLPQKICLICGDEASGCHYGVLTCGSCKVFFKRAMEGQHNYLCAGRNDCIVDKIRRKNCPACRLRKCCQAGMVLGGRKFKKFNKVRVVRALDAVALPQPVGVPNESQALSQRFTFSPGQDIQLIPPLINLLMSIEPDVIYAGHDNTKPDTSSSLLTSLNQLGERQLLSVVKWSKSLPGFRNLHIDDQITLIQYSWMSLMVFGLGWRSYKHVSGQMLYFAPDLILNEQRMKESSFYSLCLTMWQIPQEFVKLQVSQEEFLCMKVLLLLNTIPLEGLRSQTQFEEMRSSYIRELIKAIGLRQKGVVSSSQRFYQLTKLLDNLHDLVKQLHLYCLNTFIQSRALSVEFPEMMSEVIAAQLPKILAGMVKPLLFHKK
Summary of the method: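 Luciferase reporter in HEK293-PR-A-luc cells: 16 h compound treatment at 37C, ONE-Glo luminescence detection, DMSO as negative control and baseline.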

[18] = TOX21_PR_LUC_Followup_Antagonist_viability: Viability Assessment in the Tox21 HEK293 Progesterone Receptor (PR) Antagonism Luciferase Follow-Up Assay (AID 2283940)
Summary of the method: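 HEK293-PR-A-luc, 3,000 cells/well; 5 h at 37C/0% CO2; compound pin transfer; 16 h incubation; CellTiter-Glo ATP luminescence, signal loss = cytotoxicity.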

[19] = TOX21_PR_LUC_Followup_Agonist_viability: Viability Assessment in the Tox21 HEK293 Progesterone Receptor (PR) Agonism Luciferase Follow-Up Assay (AID 2283941);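 further: loss of signal means cytotoxicity so actives lower viability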
Summary of the method: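 Multiplexed viability endpoint of the PR agonist luciferase follow-up: HEK293-PR-A-luc cells treated 16 h at 37C, with viability scored as decrease in CellTiter-Glo ATP signal.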

Measured: AC50

C[C@@H](O)[C@H](N)C(=O)O
inactive: [1] | [2] | [3] | [4] | [5] | [6]

C[C@@H](O)[C@H]1C(=O)N2C(C(=O)O)=C(S[C@@H]3CN[C@H](C(=O)N(C)C)C3)[C@H](C)[C@H]12
inactive: [1] | [2] | [3] | [4] | [5] | [6]

N.N.O=C([O-])C1(C(=O)[O-])CCC1.[Pt+4]
inactive: [1] | [2] | [3] | [7] | [5]

CN1CCN2c3ccccc3Cc3ccccc3C2C1 (configuration not stated)
active: [1] 38.9 µM | [2] 44.4 µM | [4] 37.8 µM | [6] 43.6 µM | [8] 36.5 µM | [9] 89.7 µM | [10] 34.1 µM | [11] 71.3 µM | [12] 36.4 µM | [13] 57 µM | [14] 100 µM | [15] 877 nM
inactive: [3] | [5]

NS(=O)(=O)c1cc(Cl)c(Cl)c(S(N)(=O)=O)c1
inactive: [1] | [2] | [3] | [7] | [5]

COS(=O)(=O)C(F)(F)F
inactive: [1] | [2] | [3] | [4] | [5] | [6]

Cc1ccccc1N1CCN(CCc2nnc3n2CCCC3)CC1
inactive: [1] | [2] | [3] | [4] | [5] | [6]

CCOC(=O)CC(=O)c1cc(F)c(Cl)nc1Cl
inactive: [1] | [2] | [3] | [4] | [5] | [6]

c1ccc2c(c1)CCc1ccccc1N2
inactive: [1] | [2] | [3] | [4] | [6] | [16] | [17] | PGR (gene 5241) | [18] | [19]

CCOC(=O)Cc1cccc(-c2cc(CCCCCCc3ccc(O[C@H]4O[C@H](COC(C)=O)[C@@H](OC(C)=O)[C@H](OC(C)=O)[C@@H]4OC(C)=O)c(-c4cccc(CC(=O)OCC)c4)c3)ccc2O[C@H]2O[C@H](COC(C)=O)[C@@H](OC(C)=O)[C@H](OC(C)=O)[C@@H]2OC(C)=O)c1
inactive: [1] | [2] | [3] | [4] | [6]

OC[C@H]1O[C@@H](n2cnc3c2NC=NC[C@H]3O)C[C@@H]1O
inactive: [1] | [2] | [3] | [4] | [5] | [6]

Cc1ccccc1OCC1CO1 (configuration not stated)
inactive: [1] | [2] | [3] | [4] | [5] | [6]

CC(C)(C)NCCNC(C)(C)C
inactive: [1] | [2] | [3] | [4] | [5] | [6]

COc1cc2c(c(OC)c1OC)-c1c(cc3c(c1OC)OCO3)C[C@@H](C)[C@](C)(O)C2
inactive: [1] | [2] | [3] | [4] | [6]

From PubChem BioAssay (EPA / NIEHS)
